This note sets out measurements from PubChem BioAssay (EPA / NIEHS).

Records with an inconclusive call do not appear. Active and inactive are the calls of the source. The calls were made as follows: active = hit-call score of the fitted dose curve at least 0.9, where 1 is the maximum; inconclusive = response in the unintended direction; inactive = score below 0.9.

The target in the test is Sodium channel protein type 1 subunit alpha (Rattus norvegicus) (UniProt P04774). Description: NVS_IC_rNaCh_site2: NovaScreen (NVS) Ion Channel Assay for rat Sodium Channel, Site 2 (NaCh) (AID 2283322).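 Also: hit means loss of radioligand binding signal relative to DMSO so AC50 marks displacement.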 As for the experimental part: NVS_IC_rNaCh_site2 is a biochemical, single-readout assay that uses extracted gene-proteins from Rat forebrain membranes in a tissue-based cell-free assay. Measurements were taken 1 hour after chemical dosing in a 48-well plate.NVS_IC_rNaCh_site2 is one of one assay component(s) measured or calculated from the NVS_IC_rNaCh_site2 assay. It is designed to make measurements of radioligand binding, a form of binding reporter, as detected with scintillation counting signals by Filter-based radiodetection technology.Data from the assay component NVS_IC_rNaCh_site2 was analyzed into 1 assay endpoint. This assay endpoint, NVS_IC_rNaCh_site2, was analyzed in the positive analysis fitting direction relative to DMSO as the negative control and baseline of activity. Using a type of binding reporter, loss-of-signal activity can be used to understand changes in the binding as they relate to the gene Scn1a. Furthermore, this assay endpoint can be referred to as a primary readout, because the performed assay has only produced 1 assay endpoint. To generalize the intended target to other relatable targets, this assay endpoint is annotated to the ion channel intended target family, where the subfamily is sodium channel.
Binding assays used specific radioligands (tritiated, iodinated) with non-radioactive competitive displacement ligands in agonist or antagonist protocols (as indicated) and various reference compounds and inhibitors to titrate specific binding to receptors and transporters. Most enzyme assays (CYPs, kinases, phosphatases, proteases, HDACs) used recombinant protein and specific substrates (fluorescence mostly, some colorimetric and radioactive) and inhibitors, followed by a biochemical separation of substrate and product. All assays for the biochemical HTS were initially run in duplicate at a single concentration (10 uM for CYP450 assays and 25 uM for all others). […] Each assay was run with positive and negative controls, and concurrent controls on every plate. The follow-up (secondary) screen tested active chemical-pairs in concentration series, as well as a few additional assays not tested in the primary screen, some selected negative inactives, and several cases re-run in the concentration series for confirmatory purposes.
On to `Oc1ccc2c(c1)OC[C@@H](N1CCC(O)(c3ccc(F)cc3)CC1)[C@H]2O`, for which the compound was classed as inactive.

As to `CCc1c(C(=O)NN2CCCCC2)nn(-c2ccc(Cl)cc2Cl)c1-c1ccc(Br)cc1`, the AC50 is 11.5 µM (active). Consider `CCCCC(CC)COC(=O)CC(C(=O)OCC(CC)CCCC)S(=O)(=O)O` (configuration not stated), for which the result was inactive. Take `CN1CCN(Cc2cc(-c3ccc4[nH]c(=O)oc4c3)co2)[C@@H](c2ccc(F)cc2)C1`: the AC50 was 7.72 µM (active). Regarding `CCOC(=O)CCC(=O)OCC`, the outcome was inactive. In the case of `COc1ccc(S(=O)(=O)N2C(=O)[C@@](c3ccccc3OC)(N3C[C@H](O)C[C@H]3C(=O)N(C)C)c3cc(Cl)ccc32)c(OC)c1`, the AC50 was 39.6 µM (active). `Cc1c(C(=O)O)c(O)cc2c1C(=O)c1c(O)c([C@@H]3O[C@H](CO)[C@@H](O)[C@H](O)[C@H]3O)c(O)c(O)c1C2=O`: the compound was classed as inactive. For `COc1cc(-c2nc(NC(=O)c3cc4cc(C)cc(C)c4n3CC(=O)O)sc2CCC2CCCCC2)c(OC)cc1Cl`, the concentration at half-maximal activity (AC50) was 9.13 µM (active). Turning to `NC(=O)Cn1c(=O)cc(CCN2CCN(c3nccc4sccc34)CC2)c2ccc(F)cc21`, the compound was called inactive. As for `Cc1nc(-c2ccc3c(c2)CCN(CCC2CCC(NC(=O)/C=C/c4ccc(F)cc4)CC2)CC3)no1` (configuration not stated), the concentration at half-maximal activity (AC50) was 0.265 µM (active). As for `CC(C)c1ccc(C(=O)N=C(N)N)cc1S(C)(=O)=O`, the AC50 is 34 µM (active).

On to `O=C(N[C@@H](Cc1ccccc1)[C@@H](O)C(=O)N1C[C@@H](O)[C@@H](O)C1)c1cc2cc(Cl)ccc2[nH]1`, for which the call was inactive.

In general, AC50 refers to the concentration at which the activity in the assay is half-maximal.
